Values without a mark were called inactive. Entries that show only a call come without a potency. For some of these results: Potency and affinity values are given separately. Calls of active or inactive are those of the source. Unless noted, how the calls were made is not given here.
Assays:
[1] = antimalarial activity against Dd2 strain (AID 2302;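 active means growth inhibition above 50% at the single 2 µM test dose, taken to imply half-maximal potency below 2 µM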); conditions: P. falciparum Dd2 in RBCs, LDH growth readout, 72 h; at 2 µM; active compounds read high
[2] = HepG2 cytotoxicity, primary screen, cytotoxicity control for P. falciparum antimalarial project, cell-based, ATP luminescence (AID 2303;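 active means inhibition above 50%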); conditions: HepG2 viability, 24-48 h, at 10 µM, active compounds read high
[3] = target: L-lactate dehydrogenase (Plasmodium falciparum (isolate CDC / Honduras)) (UniProt Q27743); test: PfLDH activity inhibition – cell lysate, 3D7 strain, counter-screen for P. falciparum growth inhibition project (AID 2304); conditions: P. falciparum 3D7 crude extract, LDH APAD/NBT absorbance; at 2 µM; active compounds read high
[4] = inhibition of 3D7 malaria parasite growth – strain 3D7 (AID 2306); conditions: P. falciparum 3D7 erythrocytic growth, LDH absorbance, 72 h; at 2 µM; active compounds read high
[5] = target: Calcium-dependent protein kinase 1 (Plasmodium falciparum (isolate 3D7)) (UniProt P62344); test: PfCDPK1 kinase inhibitors, biochemical, TCAMS library (AID 1159585; cut-off not given, nearly all actives have IC50 up to about 0.98 µM;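 further: inhibitors leave more ATP so luminescence rises with inhibition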); conditions: recombinant PfCDPK1, Kinase-Glo ATP depletion luminescence
[6] = target: Plasmodium falciparum protein kinase 6 (PK6, PF3D7_1337100) (UniProt Q8IDW1); test: PfPK6 kinase inhibitors, biochemical, TCAMS library (AID 1159586); conditions: recombinant PfPK6, Kinase-Glo ATP depletion luminescence
[7] = target: Protein kinase 7 (PK7), Plasmodium falciparum 3D7 (PF3D7_0213400) (UniProt Q7YTF7); test: inhibition of Plasmodium PK7 catalytic activity – biochemical, TCAMS antimalarial set, Kinase-Glo luminescence (AID 1159587); conditions: recombinant PfPK7, Kinase-Glo ATP depletion luminescence
[8] = target: Calcium-dependent protein kinase 4 (Plasmodium falciparum (isolate 3D7)) (UniProt Q8IBS5); test: PfCDPK4 kinase inhibitors, biochemical, TCAMS library (AID 1159588; cut-off not given, nearly all actives have IC50 up to about 0.91 µM); conditions: recombinant PfCDPK4, Kinase-Glo ATP depletion luminescence
Calcium-dependent protein kinase 4 (Plasmodium falciparum (isolate 3D7)), sequence (Q8IBS5 whole entry, looked up): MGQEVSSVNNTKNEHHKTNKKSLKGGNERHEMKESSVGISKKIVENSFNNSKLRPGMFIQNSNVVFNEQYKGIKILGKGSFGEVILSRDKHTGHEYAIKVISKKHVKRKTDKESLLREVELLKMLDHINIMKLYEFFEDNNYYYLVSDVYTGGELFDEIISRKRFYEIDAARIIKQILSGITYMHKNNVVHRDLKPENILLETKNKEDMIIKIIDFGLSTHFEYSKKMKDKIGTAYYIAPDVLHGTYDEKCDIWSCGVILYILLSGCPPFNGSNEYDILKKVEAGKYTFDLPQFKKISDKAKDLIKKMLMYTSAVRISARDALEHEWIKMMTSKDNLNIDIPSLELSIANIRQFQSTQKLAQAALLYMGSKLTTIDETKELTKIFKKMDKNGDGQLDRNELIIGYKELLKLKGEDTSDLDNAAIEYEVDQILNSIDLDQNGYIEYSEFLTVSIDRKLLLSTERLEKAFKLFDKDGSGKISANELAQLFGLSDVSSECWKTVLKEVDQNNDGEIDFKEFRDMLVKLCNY

Calcium-dependent protein kinase 1 (Plasmodium falciparum (isolate 3D7)), sequence (P62344 whole entry, looked up): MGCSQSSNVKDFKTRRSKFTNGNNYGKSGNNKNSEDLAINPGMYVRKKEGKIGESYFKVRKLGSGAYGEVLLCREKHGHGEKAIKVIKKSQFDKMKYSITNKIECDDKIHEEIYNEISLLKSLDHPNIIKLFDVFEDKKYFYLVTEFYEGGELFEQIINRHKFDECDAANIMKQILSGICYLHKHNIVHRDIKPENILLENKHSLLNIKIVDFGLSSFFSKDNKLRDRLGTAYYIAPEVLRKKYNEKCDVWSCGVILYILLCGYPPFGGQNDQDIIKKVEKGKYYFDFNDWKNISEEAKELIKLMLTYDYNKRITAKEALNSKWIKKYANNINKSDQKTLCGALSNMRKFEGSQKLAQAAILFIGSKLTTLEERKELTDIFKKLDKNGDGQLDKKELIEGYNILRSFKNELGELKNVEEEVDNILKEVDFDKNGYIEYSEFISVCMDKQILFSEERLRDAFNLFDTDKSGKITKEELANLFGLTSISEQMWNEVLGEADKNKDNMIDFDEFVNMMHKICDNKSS
Protein kinase 7 (PK7), Plasmodium falciparum 3D7 (PF3D7_0213400), sequence (Q7YTF7 1-343): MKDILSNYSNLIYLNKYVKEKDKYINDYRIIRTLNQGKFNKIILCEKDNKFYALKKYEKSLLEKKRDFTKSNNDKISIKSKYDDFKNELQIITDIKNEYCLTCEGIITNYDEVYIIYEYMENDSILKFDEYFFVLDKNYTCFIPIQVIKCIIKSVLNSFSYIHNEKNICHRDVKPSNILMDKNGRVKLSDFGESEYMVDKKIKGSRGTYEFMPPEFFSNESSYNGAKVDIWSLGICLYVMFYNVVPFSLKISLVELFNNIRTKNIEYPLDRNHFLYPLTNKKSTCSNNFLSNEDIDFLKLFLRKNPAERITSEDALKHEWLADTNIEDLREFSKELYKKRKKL
Plasmodium falciparum protein kinase 6 (PK6, PF3D7_1337100), sequence (Q8IDW1 1-305): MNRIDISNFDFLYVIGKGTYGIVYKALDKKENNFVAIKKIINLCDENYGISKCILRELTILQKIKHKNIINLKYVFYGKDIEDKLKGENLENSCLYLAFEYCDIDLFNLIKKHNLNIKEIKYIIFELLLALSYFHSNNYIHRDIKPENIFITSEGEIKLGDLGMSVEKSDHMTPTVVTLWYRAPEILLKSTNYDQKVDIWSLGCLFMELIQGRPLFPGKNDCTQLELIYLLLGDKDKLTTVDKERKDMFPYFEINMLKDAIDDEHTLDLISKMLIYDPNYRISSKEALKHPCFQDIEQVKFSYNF
L-lactate dehydrogenase (Plasmodium falciparum (isolate CDC / Honduras)), sequence (Q27743 whole entry, looked up): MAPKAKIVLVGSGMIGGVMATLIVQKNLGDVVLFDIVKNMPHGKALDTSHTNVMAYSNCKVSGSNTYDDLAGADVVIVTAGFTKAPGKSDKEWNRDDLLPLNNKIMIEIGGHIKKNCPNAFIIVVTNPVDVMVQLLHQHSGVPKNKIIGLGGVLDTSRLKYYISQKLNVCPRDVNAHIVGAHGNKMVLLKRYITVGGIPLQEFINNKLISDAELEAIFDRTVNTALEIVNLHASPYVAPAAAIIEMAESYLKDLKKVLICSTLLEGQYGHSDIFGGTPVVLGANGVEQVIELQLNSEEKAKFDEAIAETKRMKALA

Row | Structure (SMILES) | growth inhibition [1] | inhibition [2] | inhibition [3] [%] | growth inhibition [4] | outcome [5] | outcome [6] | outcome [7] | outcome [8]
1 | O=C(NC1CC1)c1ccc(N2CCC(Cc3ccccc3)CC2)c([N+](=O)[O-])c1 | 83% (active) | 12% | -1 | 96% (active) | inactive | inactive | inactive | inactive
2 | CCCc1cc(NCC)nc(Nc2ccc(C)cc2)n1 | 16% | 22% | -1 | 95% (active) | inactive | inactive | inactive | inactive
3 | CCOc1ccnc(=O)[nH]1 | 95% (active) | -4% | 5 | 97% (active) | inactive | inactive | inactive | inactive
4 | COc1cc(C2=NN(S(=O)(=O)c3c(Cl)cc(Cl)cc3Cl)CCCC2)ccc1Cl | 97% (active) | 3% | -1 | 98% (active) | inactive | inactive | inactive | inactive
5 | Cc1cc(NCCC(=O)Nc2ccccc2)nc(NCCc2ccc(F)cc2)n1 | 43% | 26% | 2 | 101% (active) | inactive | inactive | inactive | inactive
6 | FC(F)(F)c1cccc(-c2cc(NCCCn3ccnc3)nc(-c3ccncc3)n2)c1 | 100% (active) | 50% (active) | 5 | 101% (active) | inactive | inactive | inactive | inactive
7 | N=C(N)c1ccc(Oc2ccc(C(=N)N)cc2)cc1 | 85% (active) | 18% | -3 | 92% (active) | inactive | inactive | inactive | inactive
8 | NC(=O)c1cnc2ccc(-c3cncs3)cc2c1Nc1ccc(F)c(Cl)c1 | 99% (active) | 3% | 6 | 97% (active) | inactive | inactive | inactive | inactive
9 | COc1ccc(C(=O)COc2cccc(/C=C/C(=O)O)c2)cc1OC | 28% | 44% | 3 | 84% (active) | inactive | inactive | inactive | inactive
10 | CC(=O)Nc1ccc(OCCCN(Cc2ccccc2OC(F)(F)F)c2ccc(C(F)(F)F)c(C#N)c2)c(Cl)c1 | 80% (active) | 5% | 0 | 91% (active) | inactive | inactive | inactive | inactive
11 | C=CCOC(=O)N1CCC(CNCc2cccc(-c3cccc(-c4nc5ccc(F)cc5[nH]4)c3)c2)C1 (stereo not drawn) | 49% | 20% | 0 | 102% (active) | inactive | inactive | inactive | inactive
12 | Clc1ccccc1CNc1noc(-c2sccc2Br)n1 | 93% (active) | 0% | -7 | 97% (active) | inactive | inactive | inactive | inactive
13 | Cc1cc(NCC(c2ccccc2)c2ccccc2)nc(NCc2ccc(C(F)(F)F)cc2)n1 | 79% (active) | 29% | 2 | 102% (active) | inactive | inactive | inactive | inactive
14 | Cc1ccc(F)c(CN2CCC(N3CC(c4ccccc4)(c4ccccc4)OC3=O)CC2)c1Cl | 89% (active) | 11% | -4 | 95% (active) | inactive | inactive | inactive | inactive
15 | Cc1ccc(C)c(NC(=O)Nc2ccc(C)c(-c3ccc(C(=O)Nc4ccncc4)cc3)c2)c1 | 59% (active) | 46% | -3 | 98% (active) | inactive | inactive | inactive | inactive
16 | COc1ccccc1CCNc1nc(C)cc(N[C@@H](CC(C)C)C(=O)Nc2ccccc2)n1 | 76% (active) | 16% | -2 | 101% (active) | inactive | inactive | inactive | inactive
17 | Oc1ccc(CCNc2nc(NCCCOc3ccccc3-c3ccncc3)nc(N3CCNCC3)n2)cc1 | -3% | 8% | 1 | 96% (active) | inactive | inactive | inactive | inactive
18 | Cc1[nH]c(C)c(-c2ccc(C(F)(F)F)cc2)c(=O)c1Br | 96% (active) | -5% | -8 | 98% (active) | inactive | inactive | inactive | inactive
19 | OC(CN(Cc1ccccc1)Cc1ccccc1)Cn1c2ccc(Cl)cc2c2cc(Cl)ccc21 (stereo not drawn) | 95% (active) | 5% | 6 | 89% (active) | inactive | inactive | inactive | inactive
20 | CCc1cn2c3c(cc(C(=O)N[C@@H](Cc4ccccc4)[C@H](O)CNC(C)(C)c4cccc(OC)c4)cc13)N(C)S(=O)(=O)C2 | 99% (active) | 27% | -5 | 98% (active) | inactive | inactive | inactive | inactive
21 | CCCCCCCc1[nH]c2ccccc2c(=O)c1C | 96% (active) | 48% | 2 | 97% (active) | inactive | inactive | inactive | inactive

Row | Structure (SMILES) | growth inhibition [1] | inhibition [2] | inhibition [3] [%] | growth inhibition [4] | outcome [5] | outcome [6] | outcome [7] | outcome [8]
22 | COc1ccc2nc(Nc3nc4ccncc4[nH]3)sc2c1 | 26% | 8% | 0 | 88% (active) | inactive | inactive | inactive | inactive
23 | CCCCCCNC(=O)c1nn(CCN2CCC(N3CCCC3)CC2)cc1-c1ccc(Cl)c(Cl)c1 | 33% | 31% | -2 | 101% (active) | inactive | inactive | inactive | inactive
24 | O=C(Cc1ccccc1)NC1CCN(c2ccnc3cc(Cl)ccc23)C1 (stereo not drawn) | 78% (active) | 6% | -6 | 101% (active) | inactive | inactive | inactive | inactive
25 | FC(F)(F)c1ccc2nc(-c3cccc(-c4cccc(CN5CCN(c6ccncc6)CC5)c4)c3)[nH]c2c1 | 99% (active) | 93% (active) | 3 | 100% (active) | inactive | inactive | inactive | inactive
26 | CCCC(C)Nc1nc(C)cc(NCCC(=O)Nc2ccccc2)n1 (stereo not drawn) | 11% | 12% | -4 | 96% (active) | inactive | inactive | inactive | inactive
27 | CCN(CCCN1CCCCC1)c1cc(C)nc(Nc2ccc(Cl)cc2C)n1 | 46% | 44% | 2 | 95% (active) | inactive | inactive | inactive | inactive
28 | Cc1cc(O)c2c(c1)OC(C)(C)C=C2C1=CCN(Cc2ccccc2)CC1 | 1% | -2% | -3 | 96% (active) | inactive | inactive | inactive | inactive
29 | Cc1noc(C)c1-c1cccc(CNCc2ccc(-c3ccc(-c4nc5ccc(C(F)(F)F)cc5[nH]4)s3)cc2)c1 | 99% (active) | 54% (active) | 3 | 102% (active) | inactive | inactive | inactive | inactive
30 | O=C(Nc1cccc(CN2CCCN(Cc3ccc4c(c3)OCO4)CC2)c1)c1cc2ccccc2s1 | 11% | 32% | 2 | 95% (active) | inactive | inactive | inactive | inactive
31 | NC(N)=NN=CC(=O)Nc1ccc(Cl)c(C(F)(F)F)c1 | 0% | -6% | 0 | 100% (active) | inactive | inactive | inactive | inactive
32 | COc1ccc(CCCON2C(N)=NC(N)=NC2(C)C)cc1 | 94% (active) | 61% (active) | -1 | 95% (active) | inactive | inactive | inactive | inactive
33 | CC(C)C1C(O)=C(c2ccc3ccccc3c2)C(=O)N1Cc1ccsc1 (stereo not drawn) | 82% (active) | 11% | 3 | 88% (active) | inactive | inactive | inactive | inactive
34 | Cc1ccc(C(=O)Nc2ccc(F)cc2)cc1-c1nc(NC2CC(C)(C)NC(C)(C)C2)nc2c1ccc(=O)n2-c1c(F)cccc1F | 96% (active) | 16% | -2 | 89% (active) | inactive | inactive | inactive | inactive
35 | O=C(Nc1nc2cc(S(=O)(=O)NCCc3cccc(F)c3)ccc2n1CCCn1ccnc1)c1ccc(Cl)cc1 | 8% | -24% | 0 | 90% (active) | inactive | inactive | inactive | inactive
36 | CCCNCc1ccc(-c2ccc(CN(CCOC)C(=O)Cc3cccnc3)cc2)nc1 | 13% | 10% | -1 | 92% (active) | inactive | inactive | inactive | inactive
37 | Cc1cccc2[nH]c(-c3ccc(-c4ccc(CN5CCN(c6cnccn6)CC5)cc4)s3)nc12 | 42% | 11% | -6 | 94% (active) | inactive | inactive | inactive | inactive
38 | CCOc1ccc(C(=O)Nc2ccc(-c3nc4ccccc4[nH]3)cc2)cc1[N+](=O)[O-] | 70% (active) | 22% | 4 | 100% (active) | inactive | inactive | inactive | inactive
39 | CNCCCNc1ccnc2cc(Cl)ccc12 | 25% | 11% | -1 | 101% (active) | inactive | inactive | inactive | inactive
40 | CC(C)CN(c1nc(C(=O)NNC(=O)[C@H](CC2CC2)NC(=O)c2cc3cc(OCCN(C)C)ccc3o2)cs1)C1CC1 | 97% (active) | -5% | -4 | 87% (active) | inactive | inactive | inactive | inactive
41 | Cc1cc(N[C@@H](CC(C)C)C(=O)NCc2cccc(F)c2)nc(NCC2CCCCC2)n1 | 70% (active) | 3% | -3 | 99% (active) | inactive | inactive | inactive | inactive
